Experimental findings from PubChem BioAssay (NCATS) are described below.

Molecules are shown by their SMILES. “And” between values parts separate entries of the source, which are not always exact repeats. Identical values can stand only once. Inconclusive results are not listed. Some structures have more than one record in an assay (separate samples or runs), and their calls can disagree. A number with no mark means an inactive call. The source made the active and inactive calls. Calls come from the whole dose curve; as a rule, active = well fitted curve in the direction sought with a large enough effect; inconclusive = small, poorly fitted or top-dose-only effect, or another doubt; inactive = no such curve, though single readings can be large; an effect the other way counts as inactive or inconclusive.

For one assay, the system named is CRL-7250. The assay can be described thus: Cytotoxic Profiling of Annotated Libraries Using Quantitative High-Throughput Screening (AID 1296008). Note: nearly all actives have a fitted effect of over 60% in size. Note: potency is the fitted concentration of half-maximal effect. The note with it: Five cell lines viability, CellTiter-Glo ATP luminescence, 48-72 h; max response: hits give low values. Summed up:
(§1)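 Cells exposed to compounds for 48 or 72 hr at 37 degrees Celsius. Viability read as ATP-coupled luminescence with CellTiter-Glo after 10 min at room temperature.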
On the technique in general: ATP-based viability assays read luminescence as a measure of living cells.

In a further assay the test system is HEK293. Described as above. The note with it: Five cell lines viability, CellTiter-Glo ATP luminescence, 48-72 h; max response: hits give low values. Summed up: as §1
The next assay deals with KB-3-1. The assay is described as above. The note with it: Five cell lines viability, CellTiter-Glo ATP luminescence, 48-72 h; max response: hits give low values. The gist of the method: as §1
Assay [1] deals with NIH3T3. The assay is described as above. The note with it: Five cell lines viability, CellTiter-Glo ATP luminescence, 48-72 h; max response: hits give low values. The gist of the method:
as §1

Another assay deals with MKL-2. Description: qHTS assay to identify novel small-molecules to repurpose for Merkel cell carcinoma treatment (AID 1296009). Note: nearly all actives have a fitted effect of over 60% in size. Note: potency is the fitted concentration of half-maximal effect. The note with it: MCC and control cell lines, CellTiter-Glo viability, 72 h; series mostly up to 46 µM. The gist of the method:
(§2)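 Cells were treated for 72 hr at 37 degree celsius with compounds in 8- or 11-point dose response. Viability was read by CellTiter-Glo luminescence, normalized to no-cell (cytotoxicity) and DMSO controls.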

A further assay has as its system UISO. The assay is described as above. The note with it: MCC and control cell lines, CellTiter-Glo viability, 72 h; series mostly up to 46 µM. Summed up: as §2
The next assay concerns WaGa. The assay is described as above. The note with it: MCC and control cell lines, CellTiter-Glo viability, 72 h; series mostly up to 46 µM. The gist of the method: as §2
Assay [2] concerns HaCat. Description: Cytotoxic Profiling of Annotated Libraries Using Quantitative High-Throughput Screening (AID 1296008). Note: nearly all actives have a fitted effect of over 60% in size. Note: potency is the fitted concentration of half-maximal effect. The note with it: Five cell lines viability, CellTiter-Glo ATP luminescence, 48-72 h; max response: hits give low values. The gist of the method: as §1
The subject of assay [3] is HACAT. The assay can be described thus: qHTS assay to identify novel small-molecules to repurpose for Merkel cell carcinoma treatment (AID 1296009). Note: nearly all actives have a fitted effect of over 60% in size. Note: potency is the fitted concentration of half-maximal effect. The note with it: MCC and control cell lines, CellTiter-Glo viability, 72 h; at 44.8 µM (top of the series) unless noted. The gist of the method:
as §2
(Quantitative high-throughput screening tests each substance at several concentrations.)

The next assay has as its system MCC-13. The description is as above. The note with it: MCC and control cell lines, CellTiter-Glo viability, 72 h; series mostly up to 46 µM. Summed up: as §2
The subject of a further assay is MCC-26. The assay is described as above. The note with it: MCC and control cell lines, CellTiter-Glo viability, 72 h; series mostly up to 46 µM. The gist of the method: as §2
The next assay has as its system MKL-1. Described as above. The note with it: MCC and control cell lines, CellTiter-Glo viability, 72 h; series mostly up to 46 µM. The gist of the method: as §2
The test system of the next assay is HEK293T. Described as above. The note with it: MCC and control cell lines, CellTiter-Glo viability, 72 h; at 44.8 µM (top of the series) unless noted. The gist of the method: as §2
A further assay has as its system C33A. Description: Primary qHTS to identify gynecologic anti-cancer compounds using libraries of approved drugs and bioactive compounds (AID 1345084). Note: nearly all actives have a fitted effect of over 55% in size. The note with it: Gynecologic cancer cell panel viability, ATPlite luminescence, 48 h; series mostly up to 57.5 µM. Summed up: (§3)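 48 h compound exposure at 37 C, 5% CO2; five-point qHTS. ATPlite luminescence readout of cell ATP.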

For the next assay, the system named is CASKI. The assay is described as above. The note with it: Gynecologic cancer cell panel viability, ATPlite luminescence, 48 h; series mostly up to 57.5 µM. Summed up: as §3
The next assay relates to Es-2. The assay is described as above. The note with it: Gynecologic cancer cell panel viability, ATPlite luminescence, 48 h; series mostly up to 57.5 µM. The gist of the method: as §3
In another assay the test system is HeLa. The assay is described as above. The note with it: Gynecologic cancer cell panel viability, ATPlite luminescence, 48 h; series mostly up to 57.5 µM. The gist of the method: as §3
The next assay concerns CAOV3. Described as above. The note with it: Gynecologic cancer cell panel viability, ATPlite luminescence, 48 h; series mostly up to 57.5 µM. Summed up:
as §3

Assay [4] has as its system NIH3T3. Description: qHTS assay to identify novel small-molecules to repurpose for Merkel cell carcinoma treatment (AID 1296009). Note: nearly all actives have a fitted effect of over 60% in size. Note: potency is the fitted concentration of half-maximal effect. The note with it: MCC and control cell lines, CellTiter-Glo viability, 72 h; series mostly up to 44.8 µM. The gist of the method: as §2
% is set by controls: 0 for no effect and ±100 for the full control effect.

On to `CC(C)n1c(C=C[C@H](O)C[C@H](O)CC(=O)O)c(-c2ccc(F)cc2)c2ccccc21`, for which the Potency with CRL-7250 is 2.64 µM (active); in the assay with HEK293, 14.8 µM (active); with KB-3-1, 11.8 µM (active); in the assay on NIH3T3 [1], 16.6 µM (active); in the assay with MKL-2 it was 7.43 µM (active); in the assay with UISO, 10.5 µM (active). The Potency in the assay with WaGa is 18.7 µM (active).

With `Cc1ccc(C2=Nc3ccc(Cl)cc3OC2)cc1`, the compound was classed as inactive in the assay on CRL-7250, in the assay on HaCat [2] and with HACAT [3]. Also, the max response was 5.39% with KB-3-1 and -2.62% with NIH3T3 [1]. The Potency result in the assay with MCC-13 and in the assay with MCC-26 was “inactive” throughout. Besides, the Potency with MKL-1 was 14.8 µM (active).

Take `CCCCC[C@H](O)C=C[C@H]1[C@H](O)CC(=O)[C@H]1CCCCCCC(=O)O`: the max response with CRL-7250 is -0.21%; in the assay on HaCat [2] it was -1.7%; in the assay with KB-3-1, -2.88%; in the assay on NIH3T3 [1], -0.203%. In addition, the Potency entry in the assay on MCC-13, with MCC-26 and in the assay on MKL-1 was “inactive” throughout.

In the case of `CN(C)c1nc(Cc2ccc(NC(=O)c3ccc(C(F)(F)F)cc3)cc2)nc(N(C)C)c1CC(=O)O`, the result in the assay on CRL-7250, with HaCat [2], with KB-3-1, in the assay on HACAT [3] and in the assay on HEK293T was inactive. Moreover, the max response with KB-3-1 is 4.62%; in the assay on NIH3T3 [1], -4.49% and 4.34%. The Potency result in the assay on MCC-13, in the assay on MCC-26, with MKL-1, in the assay on MKL-2, in the assay on UISO and in the assay on WaGa was “inactive” each time. Also, the Potency result with C33A, in the assay on CASKI, in the assay with Es-2 and in the assay with HeLa was “inactive” throughout.

With `CNC(=O)c1ccc2c(C(=Nc3cccc(CN(C)C)c3)c3ccccc3)c(O)[nH]c2c1`, the max response in the assay with CRL-7250 was -0.775% and -15%; in the assay with HaCat [2] it was 0.629%. Moreover, the call in the assay on HaCat [2], with KB-3-1 and in the assay with HACAT [3] was inactive. The Potency in the assay with NIH3T3 [1] is 16.6 µM (active) and 8.2 µM (active). Further, the Potency entry in the assay with MCC-13, with MCC-26, with MKL-1, with UISO, in the assay with WaGa and with C33A was “inactive” each time. In addition, the Potency entry in the assay on CAOV3, with CASKI, in the assay on Es-2 and in the assay with HeLa was “inactive” throughout.

As for `N#CC(=C1Nc2ccccc2S1)c1ccnc(OCc2ccc(CN3CCOCC3)cc2)n1`, the max response in the assay with CRL-7250 was 4.11%; in the assay with KB-3-1 it was -1.84%; in the assay on NIH3T3 [1], -8.13%. The outcome in the assay with HaCat [2] and in the assay on HACAT [3] was “inactive; activator” in each case. Also, the Potency result with MCC-13 and with MCC-26 was “inactive” throughout. Further, the Potency in the assay on MKL-1 was 0.118 µM (active); with MKL-2 it was 0.132 µM (active); with UISO, 1.48 µM (active); in the assay with WaGa it was 0.132 µM (active).

Turning to `N#CC(c1ccnc(NCCc2cccnc2)n1)c1nc2ccccc2s1` (centres undefined), the values for the max response with CRL-7250, in the assay on KB-3-1 and with NIH3T3 [1] were -3.29%, 8.21% and -3.33%, respectively. Further, the call in the assay with HaCat [2] and with HACAT [3] was inactive. For the same compound, the Potency entry with MCC-13, in the assay on MCC-26, in the assay on MKL-1, with MKL-2 and with UISO was “inactive” in each case.

As to `COc1ccc2c(c1)c(C1=C(c3c[nH]c4ccccc34)C(=O)NC1=O)cn2CCCN(C)C`, the outcome in the assay on CRL-7250, with HaCat [2] and in the assay on HACAT [3] was inactive. In addition, the figures for the max response in the assay on KB-3-1 and in the assay with NIH3T3 [1] were -14.8% and 4.3%, respectively. Besides, the Potency entry in the assay with MCC-13 and in the assay on MCC-26 was “inactive” in each case.

With `Cc1cc(NC(=O)Nc2ccc(N(C)C)cc2)c2cc(F)cc(F)c2n1`, the result with CRL-7250, in the assay on HaCat [2], in the assay on KB-3-1, with NIH3T3 [1] and with HACAT [3] was inactive. The Potency entry in the assay with MCC-13, in the assay with MCC-26, with MKL-1, with MKL-2, with NIH3T3 [4] and with UISO was “inactive” throughout. Also, the Potency result with WaGa was “inactive”.

Turning to `O=[N+]([O-])c1ccc(Nc2ccccc2-c2ccccc2)c2nonc12`, the max response is -7.85% in the assay with CRL-7250, -18.3% in the assay on KB-3-1 and -25.2% with NIH3T3 [1]. In addition, the call with HaCat [2] and in the assay with HACAT [3] was inactive. For the same compound, the Potency entry in the assay with MCC-13, in the assay with MCC-26, in the assay with MKL-1, in the assay with MKL-2, with UISO and in the assay with WaGa was “inactive” in each case.

Turning to `NC(N)=Nc1nc(CSCCC(N)=NS(N)(=O)=O)cs1`, the max response in the assay on CRL-7250 was -0.357%; with KB-3-1, 6.28%. Moreover, the compound was classed as inactive in the assay with HaCat [2], in the assay on NIH3T3 [1] and with HACAT [3]. The Potency entry in the assay on MCC-13, with MCC-26, in the assay with MKL-1, in the assay with NIH3T3 [4] and with UISO was “inactive” each time.

For `CCC[C@H](N[C@@H](C)C(=O)N1[C@@H]2CCCC[C@H]2C[C@H]1C(=O)O)C(=O)OCC`, the max response was 2.7% in the assay on CRL-7250, -1.21% in the assay with KB-3-1 and -10.8% with NIH3T3 [1]. Moreover, the result in the assay on HaCat [2] and in the assay with HACAT [3] was inactive. Moreover, the Potency result in the assay with MCC-13, in the assay on MCC-26, in the assay on MKL-1, in the assay with MKL-2, with UISO and with WaGa was “inactive” in each case.

Consider `CO[C@@H]1C(N(C)C(=O)c2ccccc2)C[C@H]2O[C@]1(C)n1c3ccccc3c3c4c(c5c6ccccc6n2c5c31)C(=O)NC4=O` (some centres undefined), for which the Potency is 6.62 µM (active) in the assay on CRL-7250, 9.35 µM (active) in the assay with HaCat [2] and 10.5 µM (active) with KB-3-1.

In the case of `CC=C1C2C=C(C)CC1(N)c1ccc(=O)[nH]c1C2` (centres undefined), the max response was 3.51% in the assay with CRL-7250, 3.2% with KB-3-1 and -12.9% in the assay with NIH3T3 [1]. Moreover, the compound was classed as inactive in the assay on HaCat [2] and with HACAT [3]. The Potency entry in the assay on MCC-13, in the assay on MKL-1, with MKL-2, with UISO and with WaGa was “inactive” each time.

As to `C[C@@H]1CCO[C@H]2Cn3cc(C(=O)NCc4ccc(F)cc4F)c(=O)c(O)c3C(=O)N12`, the result in the assay on CRL-7250, with HaCat [2] and with HACAT [3] was inactive. Moreover, the max response in the assay on KB-3-1 was -10.6% and -26.2%; in the assay on NIH3T3 [1], -1.73%. Further, the Potency with NIH3T3 [1] is 20.6 µM (active). For the same compound, the Potency result with MCC-13, in the assay with MCC-26 and with UISO was “inactive” each time.

Regarding `COc1nccc(-c2c(-c3ccc(F)cc3)ncn2C2CCNCC2)n1`, the max response in the assay on CRL-7250 was -23.7% and 3.35%; in the assay on HaCat [2] it was -7.28% and 1.1%; with KB-3-1, -17.7%; with NIH3T3 [1], -16.2%. In addition, the result in the assay with KB-3-1 was inactive. In addition, the Potency entry in the assay with MCC-13, in the assay with MCC-26, in the assay on MKL-1, with MKL-2, with UISO and in the assay on WaGa was “inactive” in each case. Further, the Potency entry in the assay with C33A, with CASKI, in the assay on Es-2 and with HeLa was “inactive” in each case.
